What follows are sequences tested against TMEM130 (assay: pooled miR-30 sensor sort-seq; sequence = guide strand). Details: shRNA.
Further: reference of the scale not given here.

Row | Sequence | sensor-assay potency score (higher = more potent)
1 | TAGTTATGGATTTTTAACCCTT | -0.844
2 | TTGCTGAGTGGCATTCCGCAGG | -0.984
3 | TTCTGCTTCACAGCCCTCGTGG | -0.803
4 | TTGGAAGGTCTGAATTAGGGTG | 0.0908
5 | TTGCCAGTAAGCACCAGCGGGG | -1.3
6 | TTCAAGGTCACGGTCATCTTTT | -0.705
7 | ATAGTTATAATAGACCACGGAG | -0.516
8 | TTTATTTAGCAACAATGGCAGT | -0.968
9 | TTGTCCTTGGCCACCAGGCTGG | -1.04

What follows are sequences tested against TMEM140 in the same assay as above. Details: shRNA.

Row | Sequence | sensor-assay potency score (higher = more potent)
10 | AAGAGCGTAAAACATCAGGCAG | -0.966
11 | TGTACTAAGAAGTCACAGGTGC | 0.194
12 | TGCTCATGAACAGCAGCTGGTC | -1.48
13 | TGACACTGTAGGGTGCTGGTGT | 0.184
14 | TATAGAAGCCGATTCTCAGGTT | 0.501
15 | TAGAAGCCGATTCTCAGGTTGG | -0.232
16 | TATGATGCTCATGAACAGCAGC | -0.769
17 | ATCACGAGGACTATGATGCTCA | -0.61
18 | TCTCTCATCACTGTTGCACTGG | 0.0267
19 | TTATAGAAGCCGATTCTCAGGT | 0.174
20 | ATGAACAGCAGCTGGTCGCGCC | -1.18
21 | ATGCTCATGAACAGCAGCTGGT | -1.09

What follows are sequences tested against TMEM147 in the same assay as above. Details: shRNA.

Row | Sequence | sensor-assay potency score (higher = more potent)
22 | TGTGGTACAGATCATAGCGTGT | -0.505
23 | TTGTAGGTGATGAAGTAGGGGA | -0.423
24 | TAGACCTATCAGGTCTGCCACA | -1.51
25 | TAATGGACCAGACTGATGTTGG | -0.822
26 | TTGGAGTCTATGCTCATCTGGA | -0.274
27 | TCATAGCGTGTTATCATCCAGA | -0.557
28 | TTGTACTCGGACAGGCCGCTGC | -1
29 | TAGAGCTGCCCAACTGCCCAGC | -1.02
30 | TCTGGATGTACTTCCAGTCAAA | -1.49
31 | TATCAGGTCTGCCACATCCACG | -1.57
32 | TTATCATCCAGACCTGAGCAGA | -0.978

What follows are sequences tested against TMEM156 in the same assay as above. Details: shRNA.

Row | Sequence | sensor-assay potency score (higher = more potent)
33 | AATGTGTATACAATCATTCGGG | -0.0136
34 | TTGTTGATCTTCCAGTGTGGTT | -1.08
35 | TTTATCGATTTCTCCTTGCTTG | 0.0129
36 | TACACTGAAGTTAAAGTGCTGA | 0.144
37 | TTAAGAGAACAGATGTAGGTTT | 0.112
38 | TTTTATATCCATCTCCAGGTGC | -0.346
39 | TAGATTGCAAACACACTTCCAG | 0.703
40 | TAGTTTATCGATTTCTCCTTGC | -0.128

— the OligoGym collection
